Data published in the supplement of paper PMC12494721.
Where a name gives a salt, the structure may show the parent alone.

How the values were obtained:
Conditions in all cases: incubation time: 27 h, anaerobic, 37 °C;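 for the amine columns active = adjusted P below 0.05 in both replicates with a change the same way and a mean fold change under 0.8 or over 1.25; inactive = the rest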
[1] = system: Clostridium sporogenes DSM 1664; test: growth (OD595) fold change vs plate DMSO controls (fold change (ratio)); higher = more growth
Outline: (§1)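 Shaken 96-well cultures in mGAM, grown anaerobically for 27 h at 37 °C, were read at 595 nm. OD came from blank-subtracted readings, corrected for background with 20 µM compound solutions in water and scaled by a calibration factor of 5. Growth is the fold change versus the plate's median DMSO control. Values average 2 biological replicates, and any fold change above 1.5 is NA.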

Escherichia coli IAI1 [2] = test: as above
Outline: as §1

[3] = system: Klebsiella aerogenes DSM 30053; test: as above
Outline: as §1

[4] = system: Ruminococcus gnavus DSM 108212; test: as above
Outline: as §1

[5] = system: Klebsiella aerogenes DSM 30053; test: fold change of Histamine concentration vs plate DMSO controls (fold change (ratio)); higher = more amine produced, active = hit call of the paper (significant change in both replicates, either direction)
Outline: (§2)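 Each value is the fold change relative to DMSO-only wells on the same plate. Four gut bacterial strains were grown anaerobically in mGAM at 37 °C for 27 h in 80 µL wells, starting at OD 0.1 before a 1:1 dilution, with compounds at 20 µM final (sweeteners 50 µM). Whole cultures were extracted with cold acetonitrile/methanol containing 0.1% formic acid, centrifuged, and amines were quantified by LC–triple-quadrupole MS (dynamic MRM) against external calibration curves with within-batch drift correction. Values are means of 2 biological replicates.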

[6] = system: Clostridium sporogenes DSM 1664; test: fold change of Tryptamine concentration vs plate DMSO controls (fold change (ratio)); higher = more amine produced, active = hit call of the paper (significant change in both replicates, either direction)
Outline: as §2

[7] = system: Ruminococcus gnavus DSM 108212; test: as above
Outline: as §2

Escherichia coli IAI1 [8] = test: fold change of Putrescine concentration vs plate DMSO controls (fold change (ratio)); higher = more amine produced, active = hit call of the paper (significant change in both replicates, either direction)
Outline: as §2

[9] = system: Klebsiella aerogenes DSM 30053; test: as above
Outline: as §2

Escherichia coli IAI1 [10] = test: fold change of Cadaverine concentration vs plate DMSO controls (fold change (ratio)); higher = more amine produced, active = hit call of the paper (significant change in both replicates, either direction)
Outline: as §2

[11] = system: Klebsiella aerogenes DSM 30053; test: as above
Outline: as §2

[12] = system: Ruminococcus gnavus DSM 108212; test: fold change of 2-Phenylethylamine concentration vs plate DMSO controls (fold change (ratio)); higher = more amine produced, active = hit call of the paper (significant change in both replicates, either direction)
Outline: as §2

SMILES	growth [1]	growth (Escherichia coli IAI1 [2])	growth [3]	growth [4]	fold change of Histamine concentration [5]	fold change of Tryptamine concentration [6]	fold change of Tryptamine concentration [7]	fold change of Putrescine concentration (Escherichia coli IAI1 [8])	fold change of Putrescine concentration [9]	fold change of Cadaverine concentration (Escherichia coli IAI1 [10])	fold change of Cadaverine concentration [11]	fold change of 2-Phenylethylamine concentration [12]
O=S(=O)([O-])NC1CCCCC1.[Na+] [Sodium cyclamate] (50 µM)	1.01	1.02	0.974	1.03	1.04 (inactive)	1.01 (inactive)	1.01 (inactive)	1.03 (inactive)	1.02 (inactive)	1.05 (inactive)	1 (inactive)	1.02 (inactive)
O=C(Oc1ccccc1)n1c(C(F)(F)F)nc2cc(Cl)c(Cl)cc21 (20 µM)	0.822	0.604	0.714	0.827	1.39 (active)	1.11 (inactive)	0.875 (inactive)	1.38 (active)	0.931 (inactive)	1.59 (active)	0.926 (inactive)	0.917 (inactive)
Cn1c(=O)c2c(ncn2CCO)n(C)c1=O [Etofylline] (20 µM)	0.922	1.01	1.01	1.04	0.983 (inactive)	0.964 (inactive)	0.853 (inactive)	1.01 (inactive)	0.997 (inactive)	1.03 (inactive)	1 (inactive)	0.839 (inactive)
N[C@@H]1CONC1=O [D-cycloserine] (20 µM)	0.977	0.973	1.09	0.926	0.897 (inactive)	0.958 (inactive)	0.931 (inactive)	1 (inactive)	1.03 (inactive)	1.02 (inactive)	1.05 (inactive)	0.868 (inactive)
O=C1Nc2ccccc2C1(c1ccc(O)cc1)c1ccc(O)cc1 [Oxyphenisatin] (20 µM)	1.19	1.05	1	0.994	1.03 (inactive)	0.982 (inactive)	0.935 (inactive)	1.04 (inactive)	1 (inactive)	1.01 (inactive)	0.999 (inactive)	0.89 (inactive)
Cc1cccc(Nc2ccccc2C(=O)O)c1C [Mefenamic acid] (20 µM)	1.08	0.988	0.961	1.03	1.05 (inactive)	0.983 (inactive)	1.01 (inactive)	1.01 (inactive)	0.998 (inactive)	0.976 (inactive)	0.995 (inactive)	0.982 (inactive)
CCN(CC)C(C)CN1c2ccccc2Sc2ccccc21 (stereo not given) [Ethopropazine hydrochloride] (20 µM)	1.04	0.975	0.954	0.823	1.01 (inactive)	1.03 (inactive)	0.928 (inactive)	1.05 (inactive)	1 (inactive)	1.04 (inactive)	0.992 (inactive)	0.984 (inactive)
CC1(C)O[C@@H]2C[C@H]3[C@@H]4C[C@H](F)C5=CC(=O)CC[C@]5(C)[C@H]4[C@@H](O)C[C@]3(C)[C@]2(C(=O)CO)O1 [Flurandrenolide] (20 µM)	0.993	1.15	0.987	1.27	0.982 (inactive)	1.08 (inactive)	1.16 (inactive)	1.18 (inactive)	0.966 (inactive)	0.954 (inactive)	1.04 (inactive)	1.33 (inactive)
CCCSc1ccc2[nH]c(NC(=O)OC)nc2c1 [Albendazole] (20 µM)	0.989	1.01	1.05	0.661	1.09 (inactive)	0.961 (inactive)	1.07 (inactive)	1.01 (inactive)	1.02 (inactive)	0.982 (inactive)	1.01 (inactive)	1.13 (inactive)
O=C(Cn1ccnc1[N+](=O)[O-])NCCO [Etanidazole] (20 µM)	0.988	1.01	1.06	0.954	0.832 (inactive)	0.98 (inactive)	1.28 (active)	0.91 (inactive)	1.03 (inactive)	1.02 (inactive)	1.11 (inactive)	1.83 (active)
CC(Oc1ccccc1)C(=O)N[C@@H]1C(=O)N2[C@@H]1SC(C)(C)[C@@H]2C(=O)O (stereo not given in full) [Phenethicillin potassium salt] (20 µM)	0	1.05	0.995	0	0.936 (inactive)	0.0424 (active)	0.045 (active)	0.969 (inactive)	0.954 (inactive)	1.06 (inactive)	1.02 (inactive)	0.0417 (active)
CC(=O)OCC(=O)NCCCOc1cccc(CN2CCCCC2)c1 [Roxatidine acetate hydrochloride] (20 µM)	1.02	1.06	1.01	0.677	0.958 (inactive)	0.989 (inactive)	0.972 (inactive)	1.27 (inactive)	1.01 (inactive)	1.18 (inactive)	1.01 (inactive)	0.905 (inactive)
CC(=O)OCC1=C(C(=O)O)N2C(=O)[C@@H](NC(=O)Cc3cccs3)[C@H]2SC1 [Cephalothin sodium salt] (20 µM)	0	1.29	1.11	0.125	1.1 (inactive)	0.0346 (active)	0.0635 (active)	1.17 (inactive)	1.02 (inactive)	1.62 (inactive)	1.01 (inactive)	0.0703 (active)
CN(C)CCOC1=Cc2ccccc2Sc2ccc(Cl)cc21 [Zotepine] (20 µM)	1.11	1.07	1.05	1.34	1 (inactive)	1.01 (inactive)	0.902 (inactive)	1.08 (inactive)	0.99 (inactive)	1.05 (inactive)	0.993 (inactive)	0.924 (inactive)
CCCOc1ccc2[nH]c(NC(=O)OC)nc2c1 [Oxibendazol] (20 µM)	0.862	0.999	0.972	0.869	1.04 (inactive)	0.982 (inactive)	1 (inactive)	1 (inactive)	1.02 (inactive)	1 (inactive)	0.987 (inactive)	0.996 (inactive)
C#C[C@]1(O)CC[C@H]2[C@@H]3CCC4=CC(=O)CC[C@@H]4[C@H]3CC[C@@]21CC [(D-) Norgestrel] (20 µM)	1.06	0.994	1.02	0.996	1.05 (inactive)	1.01 (inactive)	1.01 (inactive)	0.982 (inactive)	0.998 (inactive)	1.03 (inactive)	0.985 (inactive)	0.978 (inactive)
[S] (20 µM)	1.07	0.919	0.964	0.976	0.924 (inactive)	0.999 (inactive)	1.01 (inactive)	1.02 (inactive)	0.962 (inactive)	0.951 (inactive)	1 (inactive)	1.02 (inactive)
O=C1NCN(c2ccccc2)C12CCN(CCCC(c1ccc(F)cc1)c1ccc(F)cc1)CC2 [Fluspirilene] (20 µM)	0.921	0.951	1.01	1.01	0.981 (inactive)	0.959 (inactive)	0.814 (inactive)	0.996 (inactive)	0.994 (inactive)	1.02 (inactive)	0.995 (inactive)	0.884 (inactive)
Oc1ccc2ccccc2c1N=Nc1ccccc1 [Sudan I (1-phenylazo-2-hydroxynaphthalene)] (20 µM)	0.978	1.06	1.08	1.12	0.924 (inactive)	0.919 (inactive)	1.04 (inactive)	0.952 (inactive)	0.893 (inactive)	0.915 (inactive)	1.08 (inactive)	1.07 (inactive)
CCN(CC)CCNC(C(=O)OCCC(C)C)c1ccccc1 (stereo not given) [Camylofine chlorhydrate] (20 µM)	1.11	0.997	1.02	0.857	1.04 (inactive)	0.953 (inactive)	0.943 (inactive)	0.998 (inactive)	1 (inactive)	0.985 (inactive)	0.988 (inactive)	0.94 (inactive)
CCCCC(CC)CN1C(=O)[C@@H]2[C@H](C1=O)[C@@H]1C=C[C@H]2C1 (mixture of isomers) (20 µM)	1.03	1.02	1.06	1.02	0.925 (inactive)	0.978 (inactive)	1.05 (inactive)	0.993 (inactive)	0.987 (inactive)	1.02 (inactive)	1 (inactive)	1.06 (inactive)
CC(C)(Sc1cc(C(C)(C)C)c(O)c(C(C)(C)C)c1)Sc1cc(C(C)(C)C)c(O)c(C(C)(C)C)c1 [Probucol] (20 µM)	1.03	1.06	1.03	1.15	0.921 (inactive)	1.02 (inactive)	1.01 (inactive)	1.04 (inactive)	0.983 (inactive)	0.921 (inactive)	1.01 (inactive)	1.01 (inactive)
Cc1nc(C)c(Cl)c(O)c1Cl [Clopidol] (20 µM)	1.18	1.01	1.04	1.14	1 (inactive)	0.998 (inactive)	1.01 (inactive)	1.02 (inactive)	0.991 (inactive)	1.02 (inactive)	0.985 (inactive)	1.01 (inactive)
COc1ccc2cc([C@H](C)C(=O)O)ccc2c1 [(S)-Naproxen] (20 µM)	1.04	1.1	1.02	1.08	1.04 (inactive)	0.983 (inactive)	0.969 (inactive)	1.06 (inactive)	0.977 (inactive)	1 (inactive)	0.988 (inactive)	0.899 (inactive)
C[C@]12C[C@H](O)[C@H]3[C@@H](CCC4=CC(=O)CC[C@@]43C)[C@@H]1CC[C@@H]2C(=O)CO [Corticosterone] (20 µM)	0.994	1.05	1.07	1.11	0.992 (inactive)	0.971 (inactive)	0.998 (inactive)	1.05 (inactive)	0.99 (inactive)	1.01 (inactive)	1 (inactive)	1.04 (inactive)
